# According to PubChem BioAssay AID1159580 (chemical genetic matrix, 2015):
# Hit rate of the full screen: of about 5,500 compounds, about 2,000 (36%) were called active. About 18% were inconclusive and are not listed. The list shows a part of the results. A number with no mark means an inactive call. Rule as the data show it: active = normalized growth mostly below about 0.91 (no sharp cut-off); inconclusive = no clear call, values can overlap the other calls; inactive = mostly above about 0.92.
# Assay: chemical genetic growth profiling, strain panel (AID 1159580);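 also: tested at 20 µM; growth read once vehicle control cultures reached saturation at 30 °C; 1 = growth at the plate median or of vehicle wells; lower values mean less growth of the strain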
# Conditions: S. cerevisiae deletion strains, growth OD
# [1] = locus YDR150W, strain NUM1, hits give low values
# [2] = locus YGR078C, strain PAC10, hits give low values
# [3] = locus YNL153C, strain GIM3, hits give low values
# [4] = locus YAR019C, strain CDC15, hits give low values
# [5] = locus YBL105C, strain PKC1, hits give low values
# [6] = locus YBR135W, strain CKS1, hits give low values
# [7] = locus YBR136W, strain MEC1, hits give low values
# [8] = locus YBR160W, strain CDC28, hits give low values
# [9] = locus YDL017W, strain CDC7, hits give low values
# [10] = locus YDL028C, strain MPS1, hits give low values
# [11] = locus YDL101C, strain DUN1, hits give low values
# [12] = locus YDL108W, strain KIN28, hits give low values
# [13] = locus YDL132W, strain cdc53, hits give low values
# [14] = locus YDL214C, strain PRR2, hits give low values
# [15] = locus YDR052C, strain DBF4, hits give low values
# [16] = locus YDR054C, strain cdc34, hits give low values
# [17] = locus YDR226W, strain ADK1, hits give low values
# [18] = locus YDR477W, strain SNF1, hits give low values
# [19] = locus YER123W, strain YCK3, hits give low values
# [20] = locus YER133W, strain GLC7, hits give low values
# [21] = locus YFL009W, strain cdc4, hits give low values
# [22] = locus YFL029C, strain CAK1, hits give low values
# [23] = locus YFR003C, strain YPI1, hits give low values
# [24] = locus YFR019W, strain FAB1, hits give low values
# [25] = locus YFR028C, strain CDC14, hits give low values
# [26] = locus YGR040W, strain KSS1, hits give low values
# [27] = locus YGR052W, strain FMP48, hits give low values
# [28] = locus YGR092W, strain DBF2, hits give low values
# [29] = locus YHR030C, strain SLT2, hits give low values
# [30] = locus YHR079C, strain IRE1, hits give low values
# [31] = locus YHR082C, strain KSP1, hits give low values
# [32] = locus YHR205W, strain SCH9, hits give low values
# [33] = locus YIL147C, strain SLN1, hits give low values
# [34] = locus YJL095W, strain BCK1, hits give low values
# [35] = locus YJL128C, strain PBS2, hits give low values
# [36] = locus YJL157C, strain FAR1, hits give low values
# [37] = locus YJR016C, strain ILV3, hits give low values
# [38] = locus YJR066W, strain TOR1 (second series), hits give low values
# [39] = locus YJR066W, strain TOR1, hits give low values
# [40] = locus YKL048C, strain ELM1, hits give low values
# [41] = locus YKL067W, strain YNK1, hits give low values
# [42] = locus YKL101W, strain HSL1, hits give low values
# [43] = locus YKL193C, strain SDS22, hits give low values
# [44] = locus YKL203C, strain TOR2, hits give low values
# [45] = locus YLR113W, strain HOG1, hits give low values
# [46] = locus YLR133W, strain CKI1, hits give low values
# [47] = locus YLR403W, strain SFP1, hits give low values
# [48] = locus YML070W, strain DAK1, hits give low values
# [49] = locus YMR001C, strain CDC5, hits give low values
# [50] = locus YMR205C, strain PFK2 (second series), hits give low values
# [51] = locus YMR277W, strain FCP1, hits give low values
# [52] = locus YNL006W, strain LST8, hits give low values
# [53] = locus YNL020C, strain ARK1, hits give low values
# [54] = locus YNL161W, strain CBK1, hits give low values
# [55] = locus YNL183C, strain NPR1, hits give low values
# [56] = locus YNL207W, strain RIO2, hits give low values
# [57] = locus YNL222W, strain SSU72, hits give low values
# [58] = locus YNL307C, strain MCK1 (second series), hits give low values
# [59] = locus YOL078W, strain AVO1, hits give low values
# [60] = locus YOL136C, strain PFK27, hits give low values
# [61] = locus YOR061W, strain CKA2, hits give low values
# [62] = locus YOR329C, strain SCD5, hits give low values
# [63] = locus YPL031C, strain PHO85, hits give low values
# [64] = locus YPL153C, strain RAD53, hits give low values
# [65] = locus YPL204W, strain HRR25, hits give low values
# [66] = locus YPL209C, strain IPL1, hits give low values
# [67] = locus YPL256C, strain CLN2, hits give low values
# [68] = locus YPR025C, strain CCL1, hits give low values
# [69] = locus YPR106W, strain ISR1, hits give low values
# [70] = locus YPR111W, strain DBF20, hits give low values
# [71] = strain NNK1, hits give low values
# [72] = strain TSCII, hits give low values
compound,measurement,setting,value
C[C@]12N[C@H](Cc3ccccc31)c1ccccc12,normalized growth,"locus YAL040C, strain CLN3, hits give low values",1.04
same,normalized growth,"locus YCL061C, strain MRC1 (second series), hits give low values",0.988
same,normalized growth,[1],1
same,normalized growth,"locus YDR363W, strain ESC2, hits give low values",0.953
same,normalized growth,"locus YER002W, strain NOP16, hits give low values",0.964
same,normalized growth,[2],0.973
same,normalized growth,"locus YMR307W, strain GAS1, hits give low values",1
same,normalized growth,"locus YNL128W, strain TEP1, hits give low values",0.992
same,normalized growth,[3],0.978
same,normalized growth,"locus YNL175C, strain NOP13, hits give low values",0.98
same,normalized growth,"locus YNL197C, strain WHI3, hits give low values",0.957
same,normalized growth,"locus YNL224C, strain SQS1, hits give low values",0.979
same,normalized growth,"locus YOR083W, strain WHI5 (second series), hits give low values",0.995
O=C(CCn1c(=O)oc2ccccc21)Sc1ccc(C(F)(F)F)cc1,normalized growth,[4],0.931
same,normalized growth,[5],0.962
same,normalized growth,[6],0.957
same,normalized growth,[7],0.941
same,normalized growth,[8],0.951
same,normalized growth,[9],0.967
same,normalized growth,[10],0.925
same,normalized growth,[11],0.975
same,normalized growth,[12],0.94
same,normalized growth,[13],0.965
same,normalized growth,[14],0.793
same,normalized growth,[15],0.961
same,normalized growth,[16],0.936
same,normalized growth,[17],0.951
same,normalized growth,[18],0.742
same,normalized growth,[19],0.677
same,normalized growth,[20],0.876
same,normalized growth,[21],0.917
same,normalized growth,[22],0.937
same,normalized growth,[23],0.97
same,normalized growth,[24],0.942
same,normalized growth,[25],0.958
same,normalized growth,[26],0.7
same,normalized growth,[27],0.774
same,normalized growth,[28],0.473 (active)
same,normalized growth,[29],0.318 (active)
same,normalized growth,[30],0.479 (active)
same,normalized growth,[31],0.781
same,normalized growth,[32],0.792
same,normalized growth,[33],0.935
same,normalized growth,[34],0.838
same,normalized growth,[35],0.929
same,normalized growth,[36],0.703
same,normalized growth,[37],0.966
same,normalized growth,[38],0.418 (active)
same,normalized growth,[39],0.587
same,normalized growth,[40],0.897
same,normalized growth,[41],0.779
same,normalized growth,[42],0.834
same,normalized growth,[43],0.955
same,normalized growth,[44],0.937
same,normalized growth,[45],0.848 (active)
same,normalized growth,[46],0.779
same,normalized growth,[47],0.799
same,normalized growth,[48],0.879
same,normalized growth,[49],0.938
same,normalized growth,[50],0.882
same,normalized growth,[51],0.919
same,normalized growth,[52],0.954
same,normalized growth,[53],0.783
same,normalized growth,[54],0.962
same,normalized growth,[55],0.778
same,normalized growth,[56],0.949
same,normalized growth,[57],0.935
same,normalized growth,[58],0.557 (active)
same,normalized growth,[59],0.951
same,normalized growth,[60],0.851
same,normalized growth,[61],0.607 (active)
same,normalized growth,"locus YOR119C, strain RIO1, hits give low values",0.922
same,normalized growth,[62],0.965
same,normalized growth,[63],0.732
same,normalized growth,[64],0.552 (active)
same,normalized growth,[65],0.813
same,normalized growth,[66],0.971
same,normalized growth,[67],0.83 (active)
same,normalized growth,[68],0.956
same,normalized growth,[69],0.956
same,normalized growth,[70],0.93
same,normalized growth,[71],0.96
same,normalized growth,[72],0.931
O=C(CCn1c(=O)oc2ccccc21)Sc1ccc(Cl)cc1Cl,normalized growth,[4],0.894
same,normalized growth,[5],0.935
same,normalized growth,[6],0.914
same,normalized growth,[7],0.913
same,normalized growth,[8],0.895 (active)
same,normalized growth,[9],0.942
same,normalized growth,[10],0.884 (active)
same,normalized growth,[11],0.971
same,normalized growth,[12],0.897
same,normalized growth,[13],0.9
same,normalized growth,[14],0.359 (active)
same,normalized growth,[15],0.936
same,normalized growth,[16],0.748 (active)
same,normalized growth,[17],0.899
same,normalized growth,[18],0.222 (active)
same,normalized growth,[19],0.278 (active)
same,normalized growth,[20],0.435 (active)
same,normalized growth,[21],0.905
same,normalized growth,[22],0.878
same,normalized growth,[23],0.917
same,normalized growth,[24],0.311 (active)
same,normalized growth,[25],0.914
same,normalized growth,[26],0.289 (active)
same,normalized growth,[27],0.306 (active)
same,normalized growth,[28],0.164 (active)
same,normalized growth,[29],0.149 (active)
same,normalized growth,[30],0.253 (active)
same,normalized growth,[31],0.281 (active)
same,normalized growth,[32],0.286 (active)
same,normalized growth,[33],0.92
same,normalized growth,[34],0.229 (active)
same,normalized growth,[35],0.907
same,normalized growth,[36],0.503 (active)
same,normalized growth,[37],0.915
same,normalized growth,[38],0.197 (active)
same,normalized growth,[39],0.227 (active)
same,normalized growth,[40],0.745 (active)
same,normalized growth,[41],0.597 (active)
same,normalized growth,[42],0.433 (active)
same,normalized growth,[43],0.903
same,normalized growth,[44],0.348 (active)
same,normalized growth,[45],0.221 (active)
same,normalized growth,[46],0.387 (active)
same,normalized growth,[47],0.205 (active)
same,normalized growth,[48],0.519 (active)
same,normalized growth,[49],0.911
same,normalized growth,[50],0.662 (active)
same,normalized growth,[51],0.873 (active)
same,normalized growth,[52],0.91
same,normalized growth,[53],0.383 (active)
same,normalized growth,[54],0.923
same,normalized growth,[55],0.249 (active)
same,normalized growth,[56],0.908
same,normalized growth,[57],0.892
same,normalized growth,[58],0.196 (active)
same,normalized growth,[59],0.918
same,normalized growth,[60],0.45 (active)
same,normalized growth,[61],0.334 (active)
same,normalized growth,"locus YOR231W, strain MKK1, hits give low values",0.251 (active)
same,normalized growth,[62],0.936
same,normalized growth,[63],0.342 (active)
same,normalized growth,[64],0.216 (active)
same,normalized growth,[65],0.402 (active)
same,normalized growth,[66],0.922
same,normalized growth,[67],0.255 (active)
same,normalized growth,[68],0.923
same,normalized growth,[69],0.944
same,normalized growth,[70],0.92
same,normalized growth,[71],0.935
same,normalized growth,[72],0.898
N#Cc1cccc(Cn2c(=O)oc3ccccc32)c1,normalized growth,"locus YAL013W, strain DEP1, hits give low values",0.988
same,normalized growth,"locus YBR229C, strain ROT2, hits give low values",0.991
same,normalized growth,[11],0.977
same,normalized growth,[1],0.998
same,normalized growth,"locus YEL061C, strain CIN8, hits give low values",0.989
same,normalized growth,[2],1
same,normalized growth,"locus YGR229C, strain SMI1, hits give low values",0.985
same,normalized growth,[29],0.907
same,normalized growth,"locus YHR087W, strain rtc3, hits give low values",0.988
same,normalized growth,"locus YJL187C, strain SWE1, hits give low values",0.996
same,normalized growth,"locus YJR043C, strain POL32, hits give low values",1
same,normalized growth,"locus YJR075W, strain HOC1, hits give low values",0.986
same,normalized growth,"locus YKL190W, strain CNB1, hits give low values",1
same,normalized growth,"locus YLR039C, strain RIC1, hits give low values",1.04
same,normalized growth,"locus YLR058C, strain SHM2 (second series), hits give low values",0.998
same,normalized growth,"locus YLR085C, strain ARP6, hits give low values",1.11
same,normalized growth,"locus YLR262C, strain YPT6, hits give low values",1.01
same,normalized growth,"locus YML094W, strain GIM5, hits give low values",0.972
same,normalized growth,"locus YMR219W, strain ESC1, hits give low values",0.993
same,normalized growth,"locus YMR263W, strain SAP30, hits give low values",0.995
same,normalized growth,[3],0.998
same,normalized growth,"locus YNL298W, strain CLA4 (second series), hits give low values",0.996
same,normalized growth,"locus YNL322C, strain KRE1, hits give low values",0.984
same,normalized growth,"locus YNR030W, strain Alg12, hits give low values",0.977
same,normalized growth,"locus YOL006C, strain TOP1, hits give low values",1.04
same,normalized growth,"locus YPL055C, strain LGE1, hits give low values",1.01
same,normalized growth,"locus YPL241C, strain CIN2, hits give low values",1.06
same,normalized growth,"locus YPR135W, strain CTF4, hits give low values",1
